# Source: PubChem BioAssay
# KDM4E inh = qHTS Assay for Inhibitors of Human Jumonji Domain Containing 2E (JMJD2E). Lysine-specific demethylase 4E (Homo sapiens), B2RXH2. JMJD2E catalytic domain, FDH-coupled NADH fluorescence (FDH is formaldehyde dehydrogenase). Potency, µM (doses to about 57.1 µM), for the others: at the highest dose activity change, negative = inhibition, most hits filed as inhibitors. hit rate 1.6% among 230,000; active = well fitted inhibition curve with a large enough effect, not every such curve was filed as active; inconclusive = small, poorly fitted or top-dose-only effect, or another doubt; inactive = no such curve, though single readings can be large or run the other way;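 note: potency is the fitted concentration of half-maximal effect; 0% = wells with enzyme and -100% = buffer wells without enzyme; nearly all actives have a fitted effect of over 50% in size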
# Sfp PPTase inh = qHTS Assay for Inhibitors of Bacillus subtilis Sfp phosphopantetheinyl transferase (PPTase); Biochemical Sfp PPTase activity, qHTS; 4'-phosphopantetheinyl transferase ffp (Bacillus subtilis), Q9F4F7; hit rate 3.5% among 310,000; Potency, µM, inactives show largest response in the series, negative = inhibition, actives largely listed as inhibitors;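 note: the enzyme is Sfp with the accession as filed and its product quenches rhodamine fluorescence; potency is the fitted concentration of half-maximal effect; 0% = enzyme reaction without inhibitor and -100% = no enzyme wells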
#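 Fluorescence-quenching assay: 15 nM Sfp-PPTase preincubated 15 min at room temperature with compound, then 5 uM rhodamine-CoA and 12.5 uM BHQ-2-labelled YbbR peptide added. Fluorescence (ex 525/em 598 nm) read at start and after 30 min; difference gives rate.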
# G9a inh = qHTS Assay for Inhibitors of Histone Lysine Methyltransferase G9a; AID 504332, 2011; hit rate 8.8% among 350,000; Potency, µM (highest dose often 102 µM), for the others: top-dose activity, negative = inhibition, actives largely listed as inhibitors; Histone-lysine N-methyltransferase EHMT2 (Homo sapiens), Q96KQ7; G9a H3K9 monomethylation, AlphaScreen, 2 h; note: potency is the fitted concentration of half-maximal effect; % is set by controls: 0 for no effect and ±100 for the full control effect; nearly all actives have a fitted effect of over 75% in size
# Target sequence (Q96KQ7 913-1193 limits assumed): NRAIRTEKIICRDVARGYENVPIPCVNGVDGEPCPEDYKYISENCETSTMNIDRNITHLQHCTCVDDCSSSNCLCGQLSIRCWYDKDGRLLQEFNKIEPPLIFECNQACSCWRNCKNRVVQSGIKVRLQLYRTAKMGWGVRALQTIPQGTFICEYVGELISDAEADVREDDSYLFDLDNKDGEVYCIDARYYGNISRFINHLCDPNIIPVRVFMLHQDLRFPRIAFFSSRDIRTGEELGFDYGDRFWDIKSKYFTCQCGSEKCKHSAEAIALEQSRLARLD
#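 Quantitative HTS format: methyltransferase activity on a biotin-tagged H3K9 peptide is measured by AlphaScreen, using a rabbit anti-monomethyl-H3K9 antibody with streptavidin donor and anti-IgG acceptor beads. Final levels are 20 nM enzyme, 500 nM peptide, 20 uM SAM; 2 h RT.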
# LMNA splice mod = qHTS Assay for Modulators of Lamin A Splicing. AID 1487, 2009. hit rate 0.01% among 200,000. Potency, µM (highest dose often 46.1 µM), for inactives: top-dose ratio change, negative = inhibition, usual class: inhibitors. HeLa LMNA splicing GFP/RFP minigene ratio, 48 h; active = well fitted inhibition curve with a large enough effect in the signal ratio, with a control signal flat, not every such curve was filed as active; inconclusive = small, poorly fitted or top-dose-only effect, or effect the other way, or a change in a side signal; the % refers to the signal ratio; note: potency is the fitted concentration of half-maximal effect; % is set by controls: 0 for no effect and ±100 for the full control effect
#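 Read-out is the ratio of GFP to DsRed2 object intensity, acquired by 488 nm laser-scanning cytometry on HeLa lamin A-EGFP minigene reporter cells. Compound incubation 48 hrs at 37 °C in Opti-MEM with 2% FBS; DMSO 0.5% final.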
# miR-21 act = qHTS Assay for Modulators of miRNAs and/orActivators of miR-21; HeLa miR-21 FLuc reporter, luciferase, 48 h; Potency, µM (highest dose often 38.3 µM), for inactives: at the top dose activity change, positive = activation, actives largely listed as activators; 340,000 tested, under 10 active;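 note: % of control where 0% means no effect; miR-21 action dims this reporter so a rising signal means less miR-21 action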
#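 HeLa cells endogenously expressing miR-21, stably carrying CMV-driven firefly luciferase with a downstream miR-21 binding site, 2000 cells/well. Titrations up to approximately 40 uM, 48 hours; luciferase luminescence read.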
# ALDH1A1 block = qHTS Assay for Inhibitors of Aldehyde Dehydrogenase 1 (ALDH1A1) | Aldehyde dehydrogenase 1A1 (Homo sapiens), P00352 | Purified ALDH1A1, NADH fluorescence, propionaldehyde substrate | Potency, µM (top dose mostly 75.3 µM), inactives show at the top dose activity, negative = inhibition, most hits filed as inhibitors | hit rate 7.3% among 220,000 | AID 1030, 2008; active = well fitted inhibition curve with a large enough effect, not every such curve was filed as active; inconclusive = small, poorly fitted or top-dose-only effect, or another doubt; inactive = no such curve, though single readings can be large or run the other way;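 note: potency is the fitted concentration of half-maximal effect; plate controls were no enzyme wells and a reference inhibitor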
# Target sequence (P00352 whole entry, looked up): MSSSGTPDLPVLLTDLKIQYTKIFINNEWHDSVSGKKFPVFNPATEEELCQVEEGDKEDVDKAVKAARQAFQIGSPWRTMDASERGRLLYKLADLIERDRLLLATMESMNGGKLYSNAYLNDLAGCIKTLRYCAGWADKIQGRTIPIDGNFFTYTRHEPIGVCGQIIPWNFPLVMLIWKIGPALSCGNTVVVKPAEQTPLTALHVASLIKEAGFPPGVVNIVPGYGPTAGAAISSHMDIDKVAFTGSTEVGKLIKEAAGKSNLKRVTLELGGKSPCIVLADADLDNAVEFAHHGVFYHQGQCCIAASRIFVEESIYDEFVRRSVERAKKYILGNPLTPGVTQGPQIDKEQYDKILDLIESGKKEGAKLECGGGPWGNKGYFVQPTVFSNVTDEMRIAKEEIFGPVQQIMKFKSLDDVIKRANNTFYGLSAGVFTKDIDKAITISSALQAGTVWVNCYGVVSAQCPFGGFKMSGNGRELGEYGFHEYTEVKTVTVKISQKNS
# * = called active by the depositor; ? = inconclusive; . = not tested or not shown; [ ] = remark or other dose. In the library only some 13% were active in any assay of this set; here they are far more common. Unless noted, calls come from the whole dose curve; as a rule, active = well fitted curve in the direction sought with a large enough effect; inconclusive = small, poorly fitted or top-dose-only effect, or another doubt; inactive = no such curve, though single readings can be large; an effect the other way counts as inactive or inconclusive.
SMILES,KDM4E inh,Sfp PPTase inh,G9a inh,LMNA splice mod,miR-21 act,ALDH1A1 block
COc1ccc(N2CCN(C(CNS(=O)(=O)c3c(C)cc(C)cc3C)c3ccco3)CC2)cc1 (stereo not drawn),.,.,7.1µM*,-13%[46 µM],12%,.
O=C(/C=C/c1ccc(-c2ccc(F)cc2)o1)N1CCCC1,?,-13%,45µM*,.,-85%,?
CCOC(=O)N1CCN(S(=O)(=O)c2c(C)nc3scc(C)n3c2=O)CC1,.,5%,19%[0.0925 µM],.,2%,.
O=C(NNC(=S)Nc1cccc2ccccc12)c1cccc(Br)c1,-27%,11%,?,-17%,-11%,4.5µM*
O=c1/c(=C/c2ccccn2)sc2n1CN(c1ccccc1)CN=2,-4%,0%,50µM*,7%,6%,-4%
Cc1ccc(NC(=O)CSc2nc(-c3cccs3)nc3cc(=O)[nH]n23)cc1,.,.,23%[59 µM],.,-20%,.
CCOC(=O)c1cnc(SSc2ncc(C(=O)OCC)c(N)n2)nc1N,.,7.9µM*,-6%[0.501 µM],.,-3%,.
COc1ccc(CCNC(=O)CCc2cn(Cc3ccccc3Cl)c3ccccc23)c(OC)c1,.,.,?,.,-2%,.
COc1ccc(NC(=O)CN(C)S(=O)(=O)c2ccc3c(c2)CC(C)N3C(C)=O)cc1OC (stereo not drawn),.,7%,6%[0.501 µM],.,3%,.
N[C@@H](Cn1ccc(=O)n(Cc2ccccc2C(=O)O)c1=O)C(=O)O,4%,56µM*,.,.,.,-4%
NC(=O)C[n+]1cccc(C(=O)Nc2ccccc2)c1,.,-2%,50µM*,.,-3%,.
CC(=O)n1cc([C@@H]2C=C(C(=O)N3CCN(Cc4ccccc4)CC3)O[C@H](OCc3ccc(CO)cc3)C2)c2ccccc21,20µM*,-9%,?,.,23%,16µM*
CSCC[C@H](NC(=O)[C@@H]1Cc2ccccc2CN1)C(=O)NC1CCCCC1,.,4%,25µM*,.,-3%,.
COc1ccc2nc(SCC(=O)Nc3ccc4c(c3)CCC4)[nH]c2c1,-2%,-9%,?,?,-21%,11µM*
NNC(=O)/C(=N/Nc1ccccc1)S(=O)(=O)c1ccc(Cl)cc1,9%,4%,?,?,9%,13µM*
C[C@H]1Cc2c(COc3ccccc3)nc3c(c2CO1)CN(C(=O)c1cccnc1)CC3,9%[11.4 µM],10%,.,-8%[9.22 µM],.,-6%[13.5 µM]
CC(C)C(=O)OCc1cc(=O)n2nc(C3CC3)sc2n1,.,.,7%[59 µM],?,-23%,.
CCn1c(SCC(=O)Nc2ccc(N(C)C)cc2)nnc1-c1cccc(C)c1,9%,-5%,7.1µM*,?,-9%,?
CC(=O)OC(C(=O)Nc1nccs1)c1ccccc1 (stereo not drawn),.,19%,-8%,.,0%,.
COc1cccc(CNC(=O)c2cccc(-n3c(C)nc4cccnc43)c2C)c1,.,.,2%[59 µM],.,3%,.
CCOc1ccccc1NC(=O)Cn1c(=O)n(CCCCC(=O)NCCCOC)c(=O)c2ccccc21,.,.,44%[59 µM],.,-4%,.
CCCCc1ccc(-c2nc(-c3ccncc3)no2)cc1,4%,5%,-7%[59 µM],10%,-46%,6.3µM*
Cc1ccc(NC(=O)CSc2nnc(CSc3nc(C)cc(C)n3)n2Cc2ccco2)c(C)c1,-5%,?,?,-7%,-3%,-1%
O=S(=O)(NCc1ccc(F)cc1)c1ccc2[nH]c3c(c2c1)CCCC3,.,.,8.9µM*,?,21%,.
COc1cccc(NC(=O)NNC(=O)CCc2ccc(O)c(O)c2)c1,.,56µM*,.,.,2%,.
SMILES,KDM4E inh,Sfp PPTase inh,G9a inh,LMNA splice mod,miR-21 act,ALDH1A1 block
CCOc1ccc(CCNC(=O)CCCn2nc(C)c3sc4ccccc4c3c2=O)cc1,.,.,-31%[59 µM],.,4%,.
Cc1ccc(S(=O)(=O)c2nc(S(=O)(=O)c3ccccc3)sc2NCCCOC(C)C)cc1,.,.,1%[59 µM],.,-1%,.
O=C(COC(=O)/C=C/c1ccc(F)cc1)NCc1ccco1,14%,10%,-4%,-6%[46 µM],-5%,5%
CC(=O)[C@@H]1CC[C@@H]2[C@@H]3C[C@H](C)C4=CC(=O)CC[C@@]4(C)[C@H]3[C@H](O)C[C@]21C,-1%[25.5 µM],11%,25%[21.5 µM],?,.,-18%[20.9 µM]
O=C1NN(c2ccccc2)C(=O)/C1=C/c1ccc(Sc2cccc3ccccc23)o1,-4%,?,32µM*,?,-10%,-5%
COCCNC(=S)Nc1ccc(N2CCCCC2)cc1,-1%,13µM*,8.9µM*,.,-34%,8.9µM*
O=C(O)c1ccc(NC(=S)NC(=O)c2ccc(-c3ccc(Br)cc3)o2)cc1,.,45µM*,40µM*,.,-7%,.
O=C(Cc1ccccc1)N(Cc1cccnc1)c1nc2c(F)cccc2s1,.,.,6%[59 µM],-29%[46 µM],8%,.
Cc1sc2ncnc(SCC(=O)NC(=O)c3cccn3C)c2c1C,-4%,-25%,32µM*,-11%[46 µM],-3%,?
CCOC(=O)c1ccc(NC(=O)CC2SC(=NC)N(C)C2=O)cc1 (stereo not drawn),-1%,1%,-28%[12.7 µM],-4%,-6%,13µM*
CN(C/C=C/c1ccccc1)C1CCCCC1,?,12%,-21%,0%[9.22 µM],-2%,2%
Cc1ccccc1OCC(=O)Nc1ccccc1N1CCCCC1,5%,?,?,?,-2%,0%
CC(C)CN(C[C@@H](O)[C@H](Cc1ccccc1)NC(=O)O[C@H]1CCOC1)S(=O)(=O)c1ccc(N)cc1,.,14%,26%[59 µM],?,.,7%
COc1cccc(-n2c(=O)c3ccccc3n3c(=S)[nH]nc23)c1,.,?,1.6µM*,.,-4%,.
O=C(CCN1C(=O)/C(=C/c2ccc(F)cc2)SC1=S)NCCCn1ccnc1,.,-16%,50µM*,.,0%,.
CSCC[C@H](NC(=O)[C@@H]1Cc2ccccc2CN1)C(=O)Nc1ccc2c(c1)OCCO2,.,4%,50µM*,.,-44%,.
CN(CC(=O)Nc1ccccc1C(F)(F)F)Cc1c(O)ccc2ccccc12,.,-6%,7.9µM*,.,1%,.
